Common to all, as to set-up: scale not given: direction of the effect not stated beside the values
Experiment [1] addresses Protein translocase subunit SecA (Escherichia coli (strain K12)) (UniProt P10408). Put plainly: Assay to Identify E. coli SecA ATPase Inhibitors. As to conditions: 30 µM. Format: functional.
The target of experiment [2] is T1, Ubiquitin-activating enzyme e1, putative (Leishmania donovani (strain BPK282A1)) (UniProt E9BSI1).
T1 sequence (whole entry): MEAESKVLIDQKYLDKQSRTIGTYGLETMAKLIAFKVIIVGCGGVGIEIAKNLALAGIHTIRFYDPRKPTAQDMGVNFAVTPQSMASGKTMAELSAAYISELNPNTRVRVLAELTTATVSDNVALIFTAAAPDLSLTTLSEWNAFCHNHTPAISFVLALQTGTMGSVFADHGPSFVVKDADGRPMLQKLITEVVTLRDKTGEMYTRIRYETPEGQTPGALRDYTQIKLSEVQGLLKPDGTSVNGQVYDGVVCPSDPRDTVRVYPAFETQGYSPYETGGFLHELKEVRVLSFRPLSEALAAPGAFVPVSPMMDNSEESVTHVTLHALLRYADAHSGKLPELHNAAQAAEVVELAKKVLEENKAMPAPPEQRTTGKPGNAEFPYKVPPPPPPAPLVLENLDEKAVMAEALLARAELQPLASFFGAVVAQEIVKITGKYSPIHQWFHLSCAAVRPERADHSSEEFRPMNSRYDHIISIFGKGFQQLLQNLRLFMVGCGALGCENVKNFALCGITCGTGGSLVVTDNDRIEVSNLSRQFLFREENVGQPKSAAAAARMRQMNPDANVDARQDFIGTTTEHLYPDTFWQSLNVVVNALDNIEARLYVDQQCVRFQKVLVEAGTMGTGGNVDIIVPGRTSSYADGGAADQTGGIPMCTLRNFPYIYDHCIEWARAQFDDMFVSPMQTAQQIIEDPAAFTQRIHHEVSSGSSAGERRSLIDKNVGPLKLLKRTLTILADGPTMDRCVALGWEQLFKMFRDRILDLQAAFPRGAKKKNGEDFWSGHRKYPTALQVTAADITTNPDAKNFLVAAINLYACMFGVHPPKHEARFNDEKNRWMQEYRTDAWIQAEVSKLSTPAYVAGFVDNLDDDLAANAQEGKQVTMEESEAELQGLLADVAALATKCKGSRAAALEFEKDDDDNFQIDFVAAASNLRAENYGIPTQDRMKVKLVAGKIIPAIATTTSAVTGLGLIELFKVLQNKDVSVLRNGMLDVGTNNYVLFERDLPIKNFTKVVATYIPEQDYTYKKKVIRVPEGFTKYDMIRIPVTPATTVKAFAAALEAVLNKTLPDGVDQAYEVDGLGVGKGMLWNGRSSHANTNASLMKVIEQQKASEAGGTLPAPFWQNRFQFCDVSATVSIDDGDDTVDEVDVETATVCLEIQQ
The experiment in a line: Leishmania donovani Ubiquitin Activating Enzyme (LdE1). Format: functional. As to conditions: 30 µM.

Experiment [3] concerns the target AMP-activated protein kinase, AMPK (Homo sapiens) (UniProt P54646+O43741+P54619+Q9UGJ0+Q9Y478+Q13131+Q9UGI9). The experiment in a line: AMP-dependent Kinase enzyme assay. An in vitro enzyme assay that detects ADP turnover that is directly proportional to AMPK activity. This uses naive AMPK that is activated during the assay with MK-8722. As to conditions: 30 µM. The class given is functional.

Experiment [4] has as its target Sialic acid-binding Ig-like lectin 9 (Homo sapiens) (UniProt Q9Y336). The experiment in a line: Hs-Siglec9 ALPHAscreen SOP 20170721. As to conditions: 10 µM. For orientation: In Alpha technology, singlet oxygen from a donor bead excites a nearby acceptor bead.
For another experiment, the system named is Trypanosoma cruzi. The experiment in a line: Trypanosoma cruzi phosphomannomutase and mannose-1-phosphate guanylyltransferase assay. Format: functional. As to conditions: 10 µM.
Experiment [5] deals with T2, Arginase-2, mitochondrial (Homo sapiens) (UniProt P78540).
T2 sequence (whole entry): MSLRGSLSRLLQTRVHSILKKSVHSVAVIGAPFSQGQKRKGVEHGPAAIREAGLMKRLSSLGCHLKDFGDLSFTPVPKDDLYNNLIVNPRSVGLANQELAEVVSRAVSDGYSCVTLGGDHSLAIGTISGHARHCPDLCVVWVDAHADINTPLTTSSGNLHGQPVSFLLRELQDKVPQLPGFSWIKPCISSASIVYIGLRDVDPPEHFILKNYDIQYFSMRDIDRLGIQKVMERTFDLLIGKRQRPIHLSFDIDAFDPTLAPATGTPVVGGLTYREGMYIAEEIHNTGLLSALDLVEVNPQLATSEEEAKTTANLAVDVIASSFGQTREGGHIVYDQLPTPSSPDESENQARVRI
Put plainly: in vitro enzyme assay to detect the production of urea directly proportional to the activity of Arginase II. Note: in the data most compounds retested in dose-response had high values. Format: functional. The following applies: 33.3 µM.

The target of experiment [6] is T3, Proteasome subunit beta (Trypanosoma cruzi) (UniProt O96673).
T3 sequence (whole entry): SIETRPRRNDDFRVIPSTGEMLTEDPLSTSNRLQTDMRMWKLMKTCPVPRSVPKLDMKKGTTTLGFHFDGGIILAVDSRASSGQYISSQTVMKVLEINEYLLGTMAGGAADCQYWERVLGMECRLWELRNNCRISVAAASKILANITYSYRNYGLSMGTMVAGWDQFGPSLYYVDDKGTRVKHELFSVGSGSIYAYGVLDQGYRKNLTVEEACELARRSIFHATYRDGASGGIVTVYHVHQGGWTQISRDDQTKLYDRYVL
Put plainly: Trypanosoma cruzi proteasome chymotrypsin-like activity (TcProtChymo) assay. Note: in the data most compounds retested in dose-response had high values. The class given is functional. The following applies: 9.37 µM.

Another experiment is filed under the species Homo sapiens. The experiment in a line: To identify inhibition of the IFN signalling (Jak-Stat) pathway via expression of an eGFP reporter gene under the control of an IFN-stimulated response element (ISRE) containing MxA promoter. Format: functional. As to conditions: 30 µM. On the technique in general: Reporter assays use an easily measured gene product as a stand-in for the process of interest.

Experiment [7] addresses T4, Tyrosyl-tRNA synthetase, putative (Trypanosoma cruzi (strain CL Brener)) (UniProt Q4DSP6).
T4 sequence (whole entry): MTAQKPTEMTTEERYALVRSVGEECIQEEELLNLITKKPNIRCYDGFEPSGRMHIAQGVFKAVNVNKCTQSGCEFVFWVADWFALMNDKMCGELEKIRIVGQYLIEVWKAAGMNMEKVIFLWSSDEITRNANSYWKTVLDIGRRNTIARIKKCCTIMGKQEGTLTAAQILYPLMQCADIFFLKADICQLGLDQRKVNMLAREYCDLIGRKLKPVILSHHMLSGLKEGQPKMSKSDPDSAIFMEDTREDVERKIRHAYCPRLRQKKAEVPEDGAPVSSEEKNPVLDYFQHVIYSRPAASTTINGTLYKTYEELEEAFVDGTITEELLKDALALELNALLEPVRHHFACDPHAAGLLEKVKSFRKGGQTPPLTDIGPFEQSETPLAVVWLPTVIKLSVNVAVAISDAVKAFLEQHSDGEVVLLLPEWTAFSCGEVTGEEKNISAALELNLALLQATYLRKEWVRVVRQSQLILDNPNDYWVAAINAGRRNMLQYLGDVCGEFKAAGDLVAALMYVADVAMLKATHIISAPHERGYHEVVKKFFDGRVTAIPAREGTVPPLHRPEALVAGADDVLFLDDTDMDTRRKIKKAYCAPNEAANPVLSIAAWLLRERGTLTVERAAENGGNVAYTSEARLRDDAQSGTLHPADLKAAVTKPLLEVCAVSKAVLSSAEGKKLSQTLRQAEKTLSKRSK
The experiment in a line: Trypanosoma cruzi tyrosyl tRNA synthetase (TcYRS) _High Tyrosine SOP. Note: in the data most compounds retested in dose-response had high values. The class given is functional. As to conditions: 30 µM.

The target of experiment [8] is T4, Tyrosyl-tRNA synthetase, putative (Trypanosoma cruzi (strain CL Brener)). The experiment in a line: Trypanosoma cruzi tyrosyl tRNA synthetase (TcYRS) SOP. Format: functional. The following applies: 30 µM.
Experiment [9] deals with Chromo domain-containing protein 1 (Saccharomyces cerevisiae (strain ATCC 204508 / S288c) (Baker's yeast)) (UniProt P32657). Put plainly: ScCHD-1 Enzyme Inhibition Assay. Note: in the data most compounds retested in dose-response had high values. The class given is functional. The following applies: 30 µM.

Molecules are shown by their SMILES. For some of these results: Entries with a potency or affinity are not part of this list.

The values below come from ChEMBL document CHEMBL3988442, “University of Dundee, Small-Polar-MMV Screening Library” (2021).

Chain of Chromo domain-containing protein 1 (Saccharomyces cerevisiae (strain ATCC 204508 / S288c) (Baker's yeast)) (P32657 whole entry, the tested form may be a part): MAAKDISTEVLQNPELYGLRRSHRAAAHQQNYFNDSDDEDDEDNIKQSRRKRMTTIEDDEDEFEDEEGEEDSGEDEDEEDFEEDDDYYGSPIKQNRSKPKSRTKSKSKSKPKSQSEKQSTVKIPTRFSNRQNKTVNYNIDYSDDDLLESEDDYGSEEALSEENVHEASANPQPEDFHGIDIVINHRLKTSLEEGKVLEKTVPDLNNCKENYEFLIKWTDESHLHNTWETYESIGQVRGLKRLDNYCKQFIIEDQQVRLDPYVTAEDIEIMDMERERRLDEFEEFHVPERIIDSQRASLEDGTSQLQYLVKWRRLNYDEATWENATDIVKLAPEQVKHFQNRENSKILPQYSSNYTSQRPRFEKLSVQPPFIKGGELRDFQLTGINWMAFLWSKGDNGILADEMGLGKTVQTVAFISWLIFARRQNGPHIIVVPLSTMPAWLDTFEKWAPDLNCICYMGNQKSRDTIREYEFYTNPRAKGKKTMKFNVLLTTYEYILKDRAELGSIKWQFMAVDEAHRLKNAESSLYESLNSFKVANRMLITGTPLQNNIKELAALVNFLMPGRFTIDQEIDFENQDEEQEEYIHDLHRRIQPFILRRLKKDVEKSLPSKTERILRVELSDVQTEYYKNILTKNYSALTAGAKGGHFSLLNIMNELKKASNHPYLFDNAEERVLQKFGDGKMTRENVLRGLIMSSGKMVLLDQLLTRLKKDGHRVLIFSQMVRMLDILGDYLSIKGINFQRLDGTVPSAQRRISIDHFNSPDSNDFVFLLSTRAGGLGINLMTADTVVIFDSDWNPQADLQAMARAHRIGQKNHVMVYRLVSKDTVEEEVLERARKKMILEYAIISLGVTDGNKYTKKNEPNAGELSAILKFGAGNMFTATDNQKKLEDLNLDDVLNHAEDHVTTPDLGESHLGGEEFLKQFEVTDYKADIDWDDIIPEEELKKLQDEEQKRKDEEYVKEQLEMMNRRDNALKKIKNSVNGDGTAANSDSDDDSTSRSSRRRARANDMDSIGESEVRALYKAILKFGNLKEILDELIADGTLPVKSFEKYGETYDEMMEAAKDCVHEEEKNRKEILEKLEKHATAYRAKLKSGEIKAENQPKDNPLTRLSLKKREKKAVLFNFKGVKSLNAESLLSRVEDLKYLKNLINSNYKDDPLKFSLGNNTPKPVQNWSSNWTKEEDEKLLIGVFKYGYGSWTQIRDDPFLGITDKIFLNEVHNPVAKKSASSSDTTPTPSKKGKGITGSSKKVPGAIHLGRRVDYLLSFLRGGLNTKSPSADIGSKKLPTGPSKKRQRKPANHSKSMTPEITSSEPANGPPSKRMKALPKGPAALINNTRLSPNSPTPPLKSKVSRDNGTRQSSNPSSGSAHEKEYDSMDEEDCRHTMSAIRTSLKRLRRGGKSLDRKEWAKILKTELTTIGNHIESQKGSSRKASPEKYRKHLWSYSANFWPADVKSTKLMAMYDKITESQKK
Chain of Protein translocase subunit SecA (Escherichia coli (strain K12)) (P10408 whole entry): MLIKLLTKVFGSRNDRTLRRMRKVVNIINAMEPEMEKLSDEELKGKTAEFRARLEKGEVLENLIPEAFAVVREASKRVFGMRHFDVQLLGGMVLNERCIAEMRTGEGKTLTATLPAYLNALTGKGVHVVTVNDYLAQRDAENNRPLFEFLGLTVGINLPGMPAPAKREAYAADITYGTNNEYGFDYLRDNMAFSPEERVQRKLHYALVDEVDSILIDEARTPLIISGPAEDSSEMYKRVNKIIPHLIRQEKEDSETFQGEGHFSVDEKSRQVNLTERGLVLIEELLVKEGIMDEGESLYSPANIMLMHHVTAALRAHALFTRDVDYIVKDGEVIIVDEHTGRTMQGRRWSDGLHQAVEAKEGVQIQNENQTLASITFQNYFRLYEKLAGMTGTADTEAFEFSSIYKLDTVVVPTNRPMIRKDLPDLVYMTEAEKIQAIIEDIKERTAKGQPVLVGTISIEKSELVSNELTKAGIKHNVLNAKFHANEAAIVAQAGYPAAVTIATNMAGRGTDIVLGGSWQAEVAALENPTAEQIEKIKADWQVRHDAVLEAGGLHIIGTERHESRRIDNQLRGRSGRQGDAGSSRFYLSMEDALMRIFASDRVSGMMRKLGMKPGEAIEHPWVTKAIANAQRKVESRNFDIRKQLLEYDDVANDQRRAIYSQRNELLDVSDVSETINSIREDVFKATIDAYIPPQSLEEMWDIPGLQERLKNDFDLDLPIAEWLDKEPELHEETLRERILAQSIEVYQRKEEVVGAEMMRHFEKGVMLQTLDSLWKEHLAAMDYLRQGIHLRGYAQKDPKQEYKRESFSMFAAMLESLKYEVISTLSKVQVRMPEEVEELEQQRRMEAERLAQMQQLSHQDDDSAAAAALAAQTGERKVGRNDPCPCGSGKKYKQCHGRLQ
Chain of Sialic acid-binding Ig-like lectin 9 (Homo sapiens) (Q9Y336 whole entry): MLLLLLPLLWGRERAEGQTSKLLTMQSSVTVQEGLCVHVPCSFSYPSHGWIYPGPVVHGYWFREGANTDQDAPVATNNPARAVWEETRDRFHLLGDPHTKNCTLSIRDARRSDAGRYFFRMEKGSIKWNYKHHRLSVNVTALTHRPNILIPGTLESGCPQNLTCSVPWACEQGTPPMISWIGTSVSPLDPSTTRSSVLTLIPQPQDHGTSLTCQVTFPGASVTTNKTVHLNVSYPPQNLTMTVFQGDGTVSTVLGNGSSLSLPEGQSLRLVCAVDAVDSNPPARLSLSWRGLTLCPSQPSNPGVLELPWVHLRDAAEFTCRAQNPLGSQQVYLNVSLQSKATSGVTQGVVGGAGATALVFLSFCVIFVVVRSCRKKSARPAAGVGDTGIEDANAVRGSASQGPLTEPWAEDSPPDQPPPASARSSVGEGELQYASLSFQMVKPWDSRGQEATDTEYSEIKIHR

Take `O=C1CC(c2cccnc2)C2(CCN(C(=O)c3ccncc3)CC2)N1` (stereo unspecified): the Percent Effect in [1] was -4.11%; in experiment [2], 10.8%; in experiment [3] it was 2.03%; in experiment [4], -3.18%; in the experiment with Trypanosoma cruzi it was 3.81%; in [5], -4.78%. For the same compound, the Percent Effect is 17.9% in experiment [6]; -0.901% in the experiment listed under Homo sapiens; 4.32% in experiment [7]; 15.4% in experiment [8]; 1.46% in [9].

As to `CCOc1ccccc1C1CCCN1` (stereo unspecified), the Percent Effect was -5.25% in experiment [1]; 7.89% in [2]; 2.38% in experiment [3]; -2.36% in [4]; 1.27% in the experiment on Trypanosoma cruzi; -7.1% in [5]. Besides, the Percent Effect in experiment [6] is 15.4%; in the experiment listed under Homo sapiens, -5.78%; in experiment [7] it was -1.06%; in experiment [8] it was 2.6%; in experiment [9], -7.12%.

On to `CS(=O)(=O)CCNC(=O)C1(c2cccc(Cl)c2)CCCCC1`, for which the Percent Effect in [1] is -7.1%; in experiment [2], -1.39%; in [3], 0.793%; in experiment [4], -3.56%; with Trypanosoma cruzi, -1.46%; in experiment [5], -2.65%. Moreover, the Percent Effect is 6.14% in [6]; 13.7% in the experiment filed under Homo sapiens; -4.21% in experiment [7]; -7.69% in [8]; -0.434% in experiment [9].

For the compound `CC[C@H](C)[C@H](NC(=O)Cc1csc(-c2cccc(Cl)c2)n1)C(=O)O`, the Percent Effect was -3.85% in [1]; 9.33% in [2]; 11.6% in experiment [3]; 11.9% in experiment [4]; 0.982% in the experiment with Trypanosoma cruzi; -4.75% in experiment [5]. Further, the Percent Effect in experiment [6] is 12.6%; in the experiment filed under Homo sapiens, -8.02%; in experiment [7] it was 4.23%; in experiment [8], 7.69%; in experiment [9], -5.96%.

Turning to `CCN(CC)CCNC(=O)c1ccn(COc2cc(C)cc(C)c2)n1`, the Percent Effect is -1.61% in [1]; 9.33% in [2]; 0.388% in experiment [3]; 2.31% in [4]; -0.197% in the experiment with Trypanosoma cruzi; -8.28% in [5]. Also, the Percent Effect in experiment [6] was 21.4%; in the experiment listed under Homo sapiens it was 0.95%; in experiment [7] it was 6.35%; in experiment [8], 15.4%; in experiment [9], -9.92%.

Turning to `Fc1cnc(N2CCC3(COCc4cnc(NCC5CC5)nc43)C2)nc1` (stereo unspecified), the Percent Effect was 2.14% in experiment [1]; -2.74% in experiment [2]; 27.5% in experiment [3]; 4.49% in experiment [4]; -1.59% with Trypanosoma cruzi; 2.4% in experiment [5]. Moreover, the Percent Effect in experiment [6] is 4.88%; in the experiment listed under Homo sapiens, -6.32%; in [7], 1.04%; in experiment [8], 3.7%; in experiment [9] it was 2.6%.

Regarding `COc1cccc(-c2nccnc2C2CCN(C(C)=O)CC2)c1`, the Percent Effect in [1] was -1.31%; in experiment [2] it was 9.46%; in experiment [3] it was 8.79%; in experiment [4], -0.0533%; with Trypanosoma cruzi, -0.593%; in experiment [5], 1.16%. The Percent Effect in [6] was 15.1%; in the experiment filed under Homo sapiens, -0.133%; in [7], 3.23%; in experiment [8], 14.3%; in experiment [9], -14.9%.

In the case of `COc1ccc(C2=CCN(C(=O)C3CCN(C)C(=O)C3)CC2)cc1` (stereo unspecified), the Percent Effect is -3.77% in experiment [1]; 15.8% in experiment [2]; 2.43% in experiment [3]; -4.29% in [4]; 9.06% with Trypanosoma cruzi; 1.8% in experiment [5]. Moreover, the Percent Effect in experiment [6] is 7.19%; in the experiment filed under Homo sapiens it was 6.58%; in [7], 7.39%; in experiment [8] it was 16.1%; in experiment [9], -5.39%.

`CCc1nccn1C1CCCN(C(=O)c2cnn3ccc(C)nc23)C1` (stereo unspecified): the Percent Effect is -3.42% in [1]; -2.7% in experiment [2]; -5.57% in experiment [3]; 1.51% in [4]; -0.283% in the experiment with Trypanosoma cruzi; -2% in experiment [5]. Also, the Percent Effect in experiment [6] is 4.5%; in the experiment listed under Homo sapiens, 4.32%; in experiment [7], 5.42%; in experiment [8], -6.17%; in [9], -7.37%.

Turning to `COc1ccc(CN2C[C@H]3CN(c4ccsc4)C(=O)[C@H]3C2)cc1`, the Percent Effect in experiment [1] is -1.53%; in experiment [2] it was 0%; in [3], 6.82%; in [4] it was -0.914%; in the experiment on Trypanosoma cruzi, -3.23%; in [5], 0.955%. Also, the Percent Effect is 19% in experiment [6]; 14.6% in the experiment filed under Homo sapiens; 2.16% in [7]; 10.3% in experiment [8]; -1.59% in experiment [9].

For `CC(C)c1nc(CN2CCN(CC3CCCO3)CC2)cs1` (stereo unspecified), the Percent Effect in [1] was 1.19%; in [2] it was 10.4%; in experiment [3] it was -7.85%; in [4] it was -14%; in the experiment with Trypanosoma cruzi, -1.47%; in experiment [5] it was 6.95%. Also, the Percent Effect in experiment [6] is 14.8%; in the experiment filed under Homo sapiens, 17.1%; in experiment [7], 4.76%; in [8] it was 9.41%; in [9] it was -15.6%.
